Calls of active or inactive are those of the source.
Key:
[1] = tested on: Plasmodium falciparum Sir2 (PF13_0152, Sir2A); assay: Plasmodium falciparum Sir2A binding compounds – biochemical, small-molecule microarray, 635 nm fluorescence, primary screen (AID 1098); details: fluorescence 635 nm, higher = more signal;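 note: score merges spot fluorescence intensity with its signal-to-noise ratio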
[2] = probe aDKK1 binding to arrayed compounds – biochemical, biotinylated probe, 635/667 nm fluorescence, primary screen (AID 1099); details: small-molecule microarray, higher = more signal;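 note: score merges 667nm spot fluorescence with signal to noise across triplicate slides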
[3] = probe aCHRDL2 binding to arrayed compounds – biochemical, biotinylated probe, 635/667 nm fluorescence, primary screen (AID 1100); details: small-molecule microarray, higher = more signal
[4] = change in splice reporter luminescence, either direction, cell-based, HEK293, spliceosome inhibition project, primary screen (AID 1101); details: HEK293 splicing luciferase reporter, 24 h, higher = more signal, called active from +8 up or from −8 down;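 note: HEK293 cells carrying a splicing-competent luciferase reporter gene; test concentration not given here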
[5] = biological target: Fibroblast growth factor 10 (Homo sapiens) (UniProt O15520); assay: compounds binding fibroblast growth factor 10 – biochemical, small-molecule microarray, 635 nm fluorescence, primary screen (AID 1102); details: FGF10 binding, fluorescence 635 nm, higher = more signal
Chain of Fibroblast growth factor 10 (Homo sapiens) (O15520 whole entry, looked up): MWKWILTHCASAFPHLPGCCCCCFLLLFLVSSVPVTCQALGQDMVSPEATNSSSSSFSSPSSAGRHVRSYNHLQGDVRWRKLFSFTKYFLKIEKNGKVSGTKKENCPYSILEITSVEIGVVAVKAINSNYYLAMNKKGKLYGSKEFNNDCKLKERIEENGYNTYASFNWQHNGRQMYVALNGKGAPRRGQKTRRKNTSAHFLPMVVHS

[6] = tested on: glycogen synthase kinase-3 (GSK3A per assay name; protocol says GSK3B); assay: compounds binding glycogen synthase kinase-3 – biochemical, small-molecule microarray, 635 nm fluorescence, GSK3A, primary screen (AID 1103); details: fluorescence 635 nm, higher = more signal; note: the record names both GSK3A and GSK3B
[7] = biological target: Epidermal growth factor receptor (Homo sapiens) (UniProt P00533); assay: compounds binding epidermal growth factor receptor – biochemical, small-molecule microarray, 635 nm fluorescence, primary screen (AID 1104); details: EGFR binding, higher = more signal;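 note: score merges 667 nm emission intensity with spot signal to noise over triplicate slides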
Chain of Epidermal growth factor receptor (Homo sapiens) (P00533 whole entry, looked up): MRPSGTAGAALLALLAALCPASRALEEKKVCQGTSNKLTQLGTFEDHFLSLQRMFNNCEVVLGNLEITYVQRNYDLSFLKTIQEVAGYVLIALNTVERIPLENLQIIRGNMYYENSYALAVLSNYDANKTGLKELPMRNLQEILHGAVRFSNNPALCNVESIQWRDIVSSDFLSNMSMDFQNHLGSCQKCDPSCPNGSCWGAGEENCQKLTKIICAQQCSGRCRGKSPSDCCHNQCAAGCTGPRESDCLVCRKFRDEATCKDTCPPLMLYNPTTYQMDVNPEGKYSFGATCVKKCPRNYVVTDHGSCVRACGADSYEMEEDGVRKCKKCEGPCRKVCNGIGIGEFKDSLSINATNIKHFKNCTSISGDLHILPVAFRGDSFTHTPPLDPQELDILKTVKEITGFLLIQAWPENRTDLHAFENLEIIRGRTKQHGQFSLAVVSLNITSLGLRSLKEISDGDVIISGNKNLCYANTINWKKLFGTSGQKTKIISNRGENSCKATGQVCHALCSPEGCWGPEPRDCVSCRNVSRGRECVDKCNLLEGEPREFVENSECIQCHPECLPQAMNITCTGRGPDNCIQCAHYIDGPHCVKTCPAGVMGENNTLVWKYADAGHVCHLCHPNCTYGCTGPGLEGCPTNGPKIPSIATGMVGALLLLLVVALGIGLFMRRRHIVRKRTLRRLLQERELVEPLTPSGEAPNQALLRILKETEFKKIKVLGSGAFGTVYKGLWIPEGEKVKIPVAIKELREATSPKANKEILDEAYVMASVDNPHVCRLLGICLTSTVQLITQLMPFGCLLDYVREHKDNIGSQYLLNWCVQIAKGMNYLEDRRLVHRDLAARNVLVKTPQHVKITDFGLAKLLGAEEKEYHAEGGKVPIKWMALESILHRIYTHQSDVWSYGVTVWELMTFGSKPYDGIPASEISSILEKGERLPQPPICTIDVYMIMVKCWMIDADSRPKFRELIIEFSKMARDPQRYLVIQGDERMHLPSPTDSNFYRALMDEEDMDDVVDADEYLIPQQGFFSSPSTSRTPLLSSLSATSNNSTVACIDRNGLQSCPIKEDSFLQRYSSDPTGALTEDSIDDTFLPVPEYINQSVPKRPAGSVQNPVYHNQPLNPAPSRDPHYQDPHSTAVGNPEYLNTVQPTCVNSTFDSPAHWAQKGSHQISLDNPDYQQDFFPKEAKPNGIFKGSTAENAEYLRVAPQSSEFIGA

[8] = biological target: Follistatin-related protein 3 (Homo sapiens) (UniProt O95633); assay: compounds binding follistatin-related protein 3 – biochemical, small-molecule microarray, 635 nm fluorescence, primary screen (AID 1105); details: FSTL3 binding, higher = more signal;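 note: score merges emission near 667 nm and signal to noise per printed spot across three slides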
Chain of Follistatin-related protein 3 (Homo sapiens) (O95633 whole entry, looked up): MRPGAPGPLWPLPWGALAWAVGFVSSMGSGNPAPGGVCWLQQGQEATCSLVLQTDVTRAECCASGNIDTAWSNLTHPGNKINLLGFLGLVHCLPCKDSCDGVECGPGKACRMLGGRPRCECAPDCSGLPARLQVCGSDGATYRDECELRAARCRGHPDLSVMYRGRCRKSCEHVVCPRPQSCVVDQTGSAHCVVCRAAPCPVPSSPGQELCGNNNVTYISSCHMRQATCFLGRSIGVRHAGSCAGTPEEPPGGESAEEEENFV

[9] = biological target: Dickkopf-related protein 1 (Homo sapiens) (UniProt O94907); assay: small molecules binding DKK1 protein – biochemical, small-molecule microarray, 635 nm fluorescence scan, primary screen (AID 1106); details: higher = more signal;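 note: score merges emission near 667 nm with signal to noise over three replicate slides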
Chain of Dickkopf-related protein 1 (Homo sapiens) (O94907 whole entry, looked up): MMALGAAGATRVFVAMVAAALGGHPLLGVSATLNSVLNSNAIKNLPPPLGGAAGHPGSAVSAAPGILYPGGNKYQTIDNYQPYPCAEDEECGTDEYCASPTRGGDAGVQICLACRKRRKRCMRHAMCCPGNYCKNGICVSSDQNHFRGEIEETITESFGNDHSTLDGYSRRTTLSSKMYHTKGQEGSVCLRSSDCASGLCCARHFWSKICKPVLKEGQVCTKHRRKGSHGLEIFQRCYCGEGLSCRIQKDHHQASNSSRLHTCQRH

[10] = tested on: Inhibin beta A chain (activin A); assay: small molecules binding activin A – biochemical, small-molecule microarray, 635 nm fluorescence scan, primary screen (AID 1107); details: INHBA, higher = more signal;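 note: mouse activin A protein probed at 4.33 µg/mL on printed slides; score merges bound-protein fluorescence near 667 nm with spot signal-to-noise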
[11] = tested on: Human papillomavirus type 1a protein E7 (residues 44-93); assay: small molecules binding HPV E7 44-93 – biochemical, small-molecule microarray, residues 44-93, 635 nm fluorescence, primary screen (AID 1108); details: fluorescence 635 nm, higher = more signal;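 note: E7 fragment applied at 1 µg/mL in TBST for 1 h at 4 C; score combines spot fluorescence with its signal to noise ratio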
[12] = hepatitis C replication reporter changes, two-sided – Huh7 cells, luciferase reporter, HCV replication inhibitor project, primary screen (AID 1109); details: Huh7 HCV replicon luciferase reporter, 48 h; higher = more signal;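 note: huh7 hepatoma cells harbouring a luciferase neomycin HCV replicon reporter; luciferase luminescence as measure of HCV replicon replication; test concentration not given here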
[13] = biological target: Left-right determination factor 2 (Homo sapiens) (UniProt O00292); assay: small molecules binding LEFTY2 protein – biochemical, small-molecule microarray, 635 nm fluorescence scan, primary screen (AID 1110); details: higher = more signal
Chain of Left-right determination factor 2 (Homo sapiens) (O00292 whole entry, looked up): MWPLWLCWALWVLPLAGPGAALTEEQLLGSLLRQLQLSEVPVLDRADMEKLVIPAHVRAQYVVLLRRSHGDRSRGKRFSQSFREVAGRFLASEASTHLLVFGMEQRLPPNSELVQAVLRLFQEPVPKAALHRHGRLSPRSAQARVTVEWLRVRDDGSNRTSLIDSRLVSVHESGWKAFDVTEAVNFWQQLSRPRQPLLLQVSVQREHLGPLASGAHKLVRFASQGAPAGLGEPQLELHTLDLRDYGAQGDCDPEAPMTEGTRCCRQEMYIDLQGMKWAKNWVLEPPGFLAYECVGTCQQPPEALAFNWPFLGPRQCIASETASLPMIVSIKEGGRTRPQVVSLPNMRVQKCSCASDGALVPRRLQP

[14] = biological target: Calmodulin-1 (Homo sapiens) (UniProt P0DP23); assay: small molecules binding calmodulin-1 with EGTA – biochemical, small-molecule microarray, Cy5-labelled CALM1, profiling panel (AID 1111); details: Cy5-CALM1 binding fluorescence, higher = more signal;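 note: labelled calmodulin applied in Tris saline Tween buffer holding calcium plus EGTA and DTT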
[15] = biological target: Calmodulin-1 (Homo sapiens) (UniProt P0DP23); assay: small molecules binding Ca-loaded calmodulin-1 – biochemical, small-molecule microarray, Cy5-labelled CALM1, plus calcium, artefact control for SMM control-protein annotation, profiling panel (AID 1112); details: Cy5-CALM1 binding fluorescence, higher = more signal;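 note: score merges spot fluorescence with signal to noise from triplicate slides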
[16] = probe aWnt5a binding to arrayed compounds – biochemical, biotinylated probe, 635/667 nm fluorescence, primary screen (AID 1113); details: small-molecule microarray, higher = more signal;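 note: score merges 667 nm fluorescence intensity with signal-to-noise per printed feature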
[17] = probe aShh binding to arrayed compounds – biochemical, biotinylated probe, 635/667 nm fluorescence, primary screen (AID 1114); details: small-molecule microarray, higher = more signal;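 note: probe is biotin-labelled aShh protein from a stem cell growth factor screen; measures binding of labelled protein to compounds printed on the slide; score merges feature fluorescence at 667 nm with signal-to-noise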
[18] = probe aNog binding to arrayed compounds – biochemical, biotinylated probe, 635/667 nm fluorescence, primary screen (AID 1115); details: small-molecule microarray, higher = more signal;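 note: probe is biotinylated aNog protein used at 0.15 µg/mL for 1 h at 4 C; z-score combines 667 nm fluorescence of each spot with its signal to noise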
[19] = biological target: Torsin-1A-interacting protein 1 (Homo sapiens) (UniProt Q5JTV8); assay: compound microarray binding of lysate hLAP1 – cell lysate, small-molecule microarray, COS7 lysate, 635/667 nm fluorescence, primary screen (AID 1116); details: 635 nm fluorescence, higher = more signal
Chain of Torsin-1A-interacting protein 1 (Homo sapiens) (Q5JTV8 whole entry, looked up): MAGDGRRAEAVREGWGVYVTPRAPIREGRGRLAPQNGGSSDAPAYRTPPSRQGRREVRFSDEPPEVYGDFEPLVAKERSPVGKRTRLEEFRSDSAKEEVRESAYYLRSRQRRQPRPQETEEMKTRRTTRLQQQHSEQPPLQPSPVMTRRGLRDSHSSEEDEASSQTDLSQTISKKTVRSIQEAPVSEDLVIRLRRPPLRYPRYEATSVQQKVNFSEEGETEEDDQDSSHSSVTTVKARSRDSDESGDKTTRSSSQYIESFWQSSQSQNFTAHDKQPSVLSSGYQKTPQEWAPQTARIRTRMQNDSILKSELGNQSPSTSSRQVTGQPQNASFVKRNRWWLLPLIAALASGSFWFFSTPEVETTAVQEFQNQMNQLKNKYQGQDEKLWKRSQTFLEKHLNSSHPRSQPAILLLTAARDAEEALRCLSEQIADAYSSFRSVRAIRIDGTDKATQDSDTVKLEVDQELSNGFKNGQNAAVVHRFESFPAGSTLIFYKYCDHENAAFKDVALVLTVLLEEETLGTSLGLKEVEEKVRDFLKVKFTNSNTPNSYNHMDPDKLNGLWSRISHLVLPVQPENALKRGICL

[20] = biological target: Alpha-bungarotoxin (Bungarus multicinctus) (UniProt P60615); assay: compounds binding labelled alpha-BTX control protein – biochemical, small-molecule microarray, Alexa647 label, 635/667 nm fluorescence, artefact control for SMM control protein annotation, profiling panel (AID 1117); details: alpha-BTX-A647 binding fluorescence, higher = more signal
Chain of Alpha-bungarotoxin (Bungarus multicinctus) (P60615 whole entry, looked up): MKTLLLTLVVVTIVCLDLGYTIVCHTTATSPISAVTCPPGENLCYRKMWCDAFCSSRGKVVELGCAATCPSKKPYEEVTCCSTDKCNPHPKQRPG

SMILES: COCCOC(=O)N1C(=O)[C@@]2(c3cc(C#CCNC(N)=O)ccc31)[C@H](c1ccccc1OCCO)N1[C@H](c3ccccc3)[C@H](c3ccccc3)OC(=O)[C@H]1[C@@H]2C(=O)Nc1nc2ccccc2s1
- composite z-score [1]: 0.852
- composite z-score [2]: 0.868
- composite z-score [3]: 1.13
- z-score [4]: -0.349 (inactive)
- composite z-score [5]: 0.141
- composite z-score [6]: 0.218
- composite z-score [7]: 0.135
- composite z-score [8]: 0.572
- composite z-score [9]: 0.505
- composite z-score [10]: 0.887
- composite z-score [11]: 0.872
- z-score [12]: 0.048
- composite z-score [13]: 0.163
- composite z-score [14]: 1.58
- composite z-score [15]: 1.14
- composite z-score [16]: -0.0758
- composite z-score [17]: 0.284
- composite z-score [18]: 0.561
- composite z-score [19]: 0.745
- composite z-score [20]: 2.51

SMILES: C=CCNC(=O)[C@H]1[C@@H]2C(=O)O[C@@H](c3ccccc3)[C@@H](c3ccccc3)N2[C@@H](c2ccccc2OCCO)[C@]12C(=O)N(C(=O)OCCOC)c1ccc(C#CCCO)cc12
- composite z-score [1]: 0.745
- composite z-score [2]: 1.73
- composite z-score [3]: 0.981
- z-score [4]: -0.485 (inactive)
- composite z-score [5]: 1.35
- composite z-score [6]: 1.2
- composite z-score [7]: 0.843
- composite z-score [8]: 1.24
- composite z-score [9]: 0.983
- composite z-score [10]: 1.01
- composite z-score [11]: 0.188
- z-score [12]: -2.5
- composite z-score [13]: 1.06
- composite z-score [14]: 1.78
- composite z-score [15]: 1.08
- composite z-score [16]: 0.0722
- composite z-score [17]: 0.715
- composite z-score [18]: 1.23
- composite z-score [19]: 0.985
- composite z-score [20]: 0.581

SMILES: Cc1ccc(N2C(=O)c3ccccc3[C@](C)(C(=O)NCC(F)(F)F)[C@@H]2c2ccc(CO)cc2)nc1
- composite z-score [1]: 0.919
- composite z-score [2]: 0.421
- composite z-score [3]: 0.949
- z-score [4]: 0.21 (inactive)
- composite z-score [5]: -0.975
- composite z-score [6]: -1.29
- composite z-score [7]: -1.27
- composite z-score [8]: -1.82
- composite z-score [9]: -1.15
- composite z-score [10]: -0.528
- composite z-score [11]: -2.53
- z-score [12]: 0.208
- composite z-score [13]: -1.47
- composite z-score [14]: -0.538
- composite z-score [15]: 0.733
- composite z-score [16]: -0.132
- composite z-score [17]: -0.291
- composite z-score [18]: -0.136
- composite z-score [19]: -0.438
- composite z-score [20]: -1.58

SMILES: COC(=O)C(CC#Cc1ccc2c(c1)[C@]1(C(=O)N2)[C@H](C(N)=O)[C@H]2C(=O)O[C@H](c3ccccc3)[C@H](c3ccccc3)N2[C@@H]1c1ccc(O)cc1)C(=O)OC
- composite z-score [1]: 1.12
- composite z-score [2]: -0.608
- composite z-score [3]: -0.0947
- z-score [4]: 0.0733 (inactive)
- composite z-score [5]: -0.519
- composite z-score [6]: -1.15
- composite z-score [7]: -1.1
- composite z-score [8]: -1.28
- composite z-score [9]: -0.591
- composite z-score [10]: -1.15
- composite z-score [11]: -1.74
- z-score [12]: -0.152
- composite z-score [13]: -1.19
- composite z-score [14]: -0.351
- composite z-score [15]: 0.221
- composite z-score [16]: -0.359
- composite z-score [17]: 0.373
- composite z-score [18]: -0.446
- composite z-score [19]: 0.659
- composite z-score [20]: -0.243

SMILES: NCCCCCNC(=O)[C@H]1C[C@H]2C(=O)NCC(=O)N2[C@H]1c1ccc(O)cc1
- composite z-score [1]: 1.02
- composite z-score [2]: 0.154
- composite z-score [3]: 0.212
- z-score [4]: -0.25 (inactive)
- composite z-score [5]: 1.37
- composite z-score [6]: 1.31
- composite z-score [7]: 0.383
- composite z-score [8]: 1.07
- composite z-score [9]: 1.74
- composite z-score [10]: 0.324
- composite z-score [11]: 0.861
- z-score [12]: 0.245
- composite z-score [13]: 1.49
- composite z-score [14]: 1.53
- composite z-score [15]: 0.954
- composite z-score [16]: -0.0981
- composite z-score [17]: -0.206
- composite z-score [18]: -0.216
- composite z-score [19]: 0.712
- composite z-score [20]: 2.71

— PubChem BioAssay
